# From PubChem
# Sfp PPTase inh: blocks B. subtilis Sfp PPTase activity; Q9F4F7; Biochemical Sfp PPTase activity, qHTS; Potency, µM, inactives show largest response in the series, negative = inhibition, hits mostly inhibitors; 310,000 compounds, 3.5% hits;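 further: the enzyme is Sfp with the accession as filed and its product quenches rhodamine fluorescence; 0% = enzyme reaction without inhibitor and -100% = no enzyme wells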
#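 Fluorescence-quenching assay: 15 nM Sfp-PPTase preincubated 15 min at room temperature with compound, then 5 uM rhodamine-CoA and 12.5 uM BHQ-2-labelled YbbR peptide added. Fluorescence (ex 525/em 598 nm) read at start and after 30 min; difference gives rate.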
# G9a inh: blocks human histone lysine methyltransferase G9a | Q96KQ7 | G9a H3K9 monomethylation, AlphaScreen, 2 h | Potency, µM (top dose mostly 102 µM), inactives show at the highest dose activity, negative = inhibition, most hits filed as inhibitors | 350,000 compounds, 8.8% hits; further: on the % scale 0 is the no-effect control and ±100 the full control effect; nearly all actives have a fitted effect of over 75% in size
#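 Signal arises when biotinylated H3K9 peptide, once monomethylated, bridges streptavidin donor and antibody-captured acceptor beads. Enzyme at 20 nM was preincubated 15 min with test compounds; peptide 500 nM and SAM 20 uM then reacted for 2 h.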
# BAZ2B inh: BAZ2B (human) inhibition. AlphaScreen BAZ2B-H3K14Ac peptide displacement. Potency, µM (top dose mostly 114 µM), inactives show at the highest dose activity change, negative = inhibition, most hits filed as inhibitors. Q9UIF8. 360,000 compounds, 4.4% hits; further: on the % scale 0 is the no-effect control and ±100 the full control effect; nearly all actives have a fitted effect of over 60% in size
#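 Complex of BAZ2B and biotin-H3K14Ac (50 nM apiece) forms over 30 min at RT, then faces library compounds up to 110 uM for another 30 min; AlphaScreen beads added, 20 min dark incubation, luminescence read.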
# L3MBTL1 block: L3MBTL1 (human) inhibition; 230,000 compounds, 0.66% hits; Potency, µM (doses to about 57.1 µM), for the others: at the top dose activity, negative = inhibition, most hits filed as inhibitors; AlphaScreen L3MBTL1–H3K9me1 peptide binding; AID 485360; Q9Y468; further: on the % scale 0 is the no-effect control and ±100 the full control effect; nearly all actives have a fitted effect of over 60% in size
#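 Read-out is AlphaScreen signal from streptavidin donor and nickel chelate acceptor beads (10 ug/mL final each) bridging L3MBTL1 (50 nM) and biotinylated K9-monomethylated H3(1-15) peptide (75 nM), after 30 min compound exposure at room temperature.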
# JMJD2A Tudor: inhibitors of human JMJD2A Tudor domain | O75164 | AlphaScreen JMJD2A-Tudor / H3K4me3 peptide binding | Potency, µM (doses to about 114 µM), without a hit: at the highest dose activity change, negative = inhibition, most hits filed as inhibitors | 390,000 compounds, 4.4% hits | AID 504339; further: on the % scale 0 is the no-effect control and ±100 the full control effect; nearly all actives have a fitted effect of over 50% in size
# HP1b chromo inh: inhibitors of HP1-beta chromodomain binding to methylated histone tails; P83916; AlphaScreen HP1-beta / biotin-H3K9me3 peptide binding; Potency, µM (top dose mostly 114 µM), for the others: at the highest dose activity change, negative = inhibition, usual class: inhibitors; 390,000 compounds, 0.56% hits; further: nearly all actives have a fitted effect of over 70% in size
#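 AlphaScreen: HP1-beta (50 nM) preformed 30 min with biotin-H3(1-18)K9me3 peptide (50 nM) in PBS pH 7.4, 0.01% Tween-20. Compound added for 30 min at RT, then streptavidin donor/nickel chelate acceptor beads (10 ug/mL) for 30 min.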
# * marks the source's active call; other numbers are inactive results; ? = inconclusive; nt = not tested or not shown; ! = not confirmed by another sample; [ ] = another dose, or the depositor's remark. An excerpt weighted towards active compounds, which were near 12% of everything screened. The call rests on the fitted dose curve; in most records, active means well fitted curve in the direction sought with a large enough effect; inconclusive means small, poorly fitted or top-dose-only effect, or another doubt; inactive means no such curve, though single readings can be large; an effect the other way counts as inactive or inconclusive. Potency means the concentration at half of the fitted maximal effect.
SMILES,Sfp PPTase inh,G9a inh,BAZ2B inh,L3MBTL1 block,JMJD2A Tudor,HP1b chromo inh
CN(C)c1ccc(NS(=O)(=O)c2cccc(Cl)c2)cc1,-7%,?,45µM*,-4%,32µM*,?
Cn1c(=O)c2c(ncn2Cc2ccc(Cl)cc2)n(C)c1=O,1%,-2%[0.501 µM],0%,7%,-8%,49%
CCN(CC)C(=O)Cc1c(OC)ccc2cc(Br)ccc12,-12%,-39%,-34%,2%,10%,50%
O=[N+]([O-])c1cccnc1N1CCC(c2cc(-c3cccc(C(F)(F)F)c3)n[nH]2)CC1,15%,?,35µM*,nt,-15%[11.4 µM],?
CSc1nc2c(c(=O)n1C)SC(C)C2 (stereo not given),50µM*,-50%[59 µM],-16%,-3%,-3%,40%
CCOc1cc(/C=N/N=C/c2ccc(O)c(OCC)c2)ccc1O,7%,15%,3%,nt,-23%,23%
CCN1CCN(Cc2c(O)ccc3c(=O)c(Oc4ccccc4Cl)c(C(F)(F)F)oc23)CC1,nt,5%[59 µM],-1%,nt,-3%,27%
COc1ccc(N2Cc3cccc(C(=O)O)c3C2=O)cc1,6%,32µM*,20µM*,nt,45µM*!,?
CCOC(=O)C1CCCN(C(=S)Nc2ccc(Nc3ccccc3)cc2)C1 (stereo not given),45µM*,25µM*,35µM*,-13%[11.4 µM],56µM*,?
CN(C)c1ccc(/C=N\Nc2ccccn2)cc1,-6%,40µM*,25µM*,?,?,?
CC(=O)c1nc2ccccc2n1S(=O)(=O)c1ccc(Cl)cc1,8%,-119%,56µM*,4%,-24%,28%
CCCCCCC(=O)N(O)C1CC(=O)N(c2ccc(F)cc2)C1=O (stereo not given),20µM*,nt,-8%,0%,50µM*,35µM*
CCc1nnc(NC(=O)COc2ccc3c(c2)OCO3)s1,-29%,45µM*,4%,nt,-8%,-30%
COc1ccc(C(CC(=O)NCc2ccccc2)Sc2n[nH]c(-c3ccc(Cl)cc3)n2)cc1 (stereo not given),5%,25µM*,7%,-2%,-17%,20%
Cc1nc(-c2ccc(F)cc2)sc1CCNC(=O)c1ccccc1C(F)(F)F,nt,4%[59 µM],-2%,nt,-26%,-1%[57 µM]
COc1ccc(C(=O)N2CCN(c3ccccc3OC)CC2)cc1,7%,?,-16%,nt,-4%,39%
COc1ccc(C2C(C#N)=C(N)Oc3c2oc(CO)cc3=O)cc1 (stereo not given),56µM*,?,nt,nt,6%[11.4 µM],54%
COc1cc(NC(=O)NCCn2nnc3cc(S(=O)(=O)N(C)C)ccc32)cc(OC)c1,nt,24%[59 µM],-13%,nt,-3%,6%
CSc1nsc(/C=C/Nc2cccc(Cl)c2)c1C#N,-1%,10µM*,?,nt,?,-12%
CCOC(=O)c1cc2nc(-c3ccccc3)cc(C)n2n1,6%,45µM*,8%,4%,17%,57%
CN(C(=O)CSc1nc2ccc(NC(=O)c3cccs3)cc2s1)c1ccccc1,nt,-6%[59 µM],-18%,nt,-10%,30%
O=C(Nc1ccc(S(=O)(=O)Nc2nccs2)cc1)c1ccc(=O)[nH]c1,-18%,nt,50µM*,-29%,?,-13%
COc1ccc(C(=S)Nc2ccc(C)cc2)cc1,32µM*,10µM*,-4%,-1%,-25%,?
Cc1cc(C)n(Cc2ccc(C(=O)Nc3cccc(Br)c3)o2)n1,6%,79µM*,-4%,-2%,-9%,9%
C=CCn1c(CSc2nnc(-c3ccccc3)n2C)n[nH]c1=S,?,nt,-3%,50%,10µM*,41%
SMILES,Sfp PPTase inh,G9a inh,BAZ2B inh,L3MBTL1 block,JMJD2A Tudor,HP1b chromo inh
CN(C)CCCNc1ncnc2ccc(-c3ccc4c(c3)OCO4)cc12,nt,nt,nt,nt,-11%,nt
Cc1ccc(-n2c(-c3ccc(Cl)cc3)n[nH]c2=S)c(C)c1,-8%,5.6µM*,11%[0.457 µM],-11%,?,17%
COc1ccc(CCN2CCC[C@H](CN3CCc4cc(OC)c(OC)cc4CC3=O)C2)cc1OC,-13%,nt,nt,nt,nt,nt
Cc1cccc(NC(=O)c2cnn(-c3ccc(F)cc3)c2C2CCNCC2)c1C,19%,35µM*,4%,nt,-20%,10%
O=C1C=C(c2ccccc2)CC(c2cccs2)C1n1cnc([N+](=O)[O-])c1 (stereo not given),-15%,45µM*,-36%,0%,-13%,?
Cc1cccc(OCCn2c(SCC(N)=O)nc3ccccc32)c1,nt,11%[59 µM],20%,nt,-26%,58%
COc1ccc(CN=C(C#N)C2=C(O)c3ccccc3C2=O)cc1,3%,35µM*,-37%,nt,?,28%
O=C(COC(=O)C1CC(=O)N(Cc2ccco2)C1)c1ccc(OC(=O)c2ccco2)cc1 (stereo not given),13µM*,8.9µM*,25µM*,18µM*,35µM*,?
COc1ccc(NC(=O)Nc2cc(C(=O)NCc3ccc(C)cc3)ccc2N2CCCC2)cc1,nt,8%[12.7 µM],-3%,nt,-9%,33%
Cc1ccc(S(=O)(=O)Nc2ccc(Nc3ccccc3)cc2)cc1,-7%,nt,?,-14%,?,-14%
Cc1ccc(C(=O)/C=C/c2cn(CN3CCN(C)CC3)c3ccccc23)cc1,?,-4%[59 µM],9%,nt,-19%,42%
CC(=O)O[C@H]1C[C@@]2(O)[C@@H](OC(=O)c3ccccc3)C3[C@@](C)([C@@H](O)C[C@H]4OC[C@@]34OC(C)=O)[C@@H](O)[C@H](OC(C)=O)C(=C1C)C2(C)C (stereo not given in full),22%,-7%[12.7 µM],-23%,nt,-24%,7%
CC(NC(=O)COc1cccc(Br)c1)C(=O)O (stereo not given),22%,50µM*,5%,8%,0%,44%
Cc1nn(CCCC(=O)Nc2cccc(F)c2)c(=O)c2c1sc1ccccc12,nt,?,-18%,nt,-32%,7%
CCCCC[C@H](O)/C=C/[C@H]1OC(O)C[C@H](O)[C@@H]1C/C=C\CCCC(=O)O (stereo not given in full),-4%,nt,nt,nt,nt,nt
O=[N+]([O-])c1cccc(-c2ccc(CN3CCN(c4ccccc4)CC3)o2)c1,?,40µM*,45µM*,?,35µM*,?
COc1ccc(N2C(=O)CS(=O)(=O)C23C(=O)N(Cc2ccccc2F)c2ccccc23)cc1Cl (stereo not given),nt,-31%[59 µM],3%[57.1 µM],nt,-23%,10%
O=C(CSc1nnc(CNC(=O)c2cccs2)o1)c1ccc(Cl)cc1,3%,?,-2%,nt,0%,32%
